Reference: the supplement of paper PMC6555819

Tests used:
Experiment in all cases: PBM binding z-score (relative to random genomic background probes); higher = stronger binding; sequences stand for … in GC…GCGATTGACAGCGTAGAATGAAGG
[1] = system: RARb homodimer (NR concentration 270 nM)
Outline: (§1)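 Ligand-free nuclear receptor dimers were applied to custom Agilent 4×180K protein-binding microarrays whose double-stranded probes carried direct-repeat seeds, single-nucleotide variants, half-site ablations and random human genomic background sequences in 34-nt variable regions. Incubation lasted 1 h. Binding z-scores were computed against the random background probes from regression-normalized fluorescence.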

[2] = system: RARg homodimer (NR concentration 270 nM)
Outline: as §1

[3] = system: RXRa DBDmut IVT, anti-RXR (DBD mutation: RXRa K156A/R161A, NR concentration 90 nM)
Outline: as §1

[4] = system: RXRa homodimer (NR concentration 180 nM)
Outline: as §1

[5] = system: THRa:RXRa (NR concentration 90 nM, RXRa partner concentration 90 nM)
Outline: as §1

[6] = system: THRa homodimer (NR concentration 90 nM)
Outline: as §1

[7] = system: VDR homodimer (NR concentration 270 nM)
Outline: as §1

[8] = system: VDR:RXRa (NR concentration 270 nM, RXRa partner concentration 90 nM)
Outline: as §1

Sequence	PBM binding z-score [1]	PBM binding z-score [2]	PBM binding z-score [3]	PBM binding z-score [4]	PBM binding z-score [5]	PBM binding z-score [6]	PBM binding z-score [7]	PBM binding z-score [8]
ACTAATTGGTCAGCTGAGGTCACACACAATTCGG	4.72	4.46	1.68	4.65	5.12	5.41	3.46	–
AGTCAAAGTTCAGGACGAGGTACCGTAAAGCACG	3.04	4.98	2.91	3.07	2.66	0.724	1.78	–
CAAACTAGGTCAAGAGGTCAAACTCCGCTTCCCG	5.81	7.93	3.21	8.2	4.49	2.71	5.63	–
CCAACTAGGTCATTGACAGGACAGTGAATAGTAA	2.83	4.34	2.47	2.61	2.88	1.31	1.64	–
TGGCCTAGGTCATGCGGGCCAGTATAGTGTCGGC	2.85	4.45	-0.03	3.03	2.68	0.284	0.128	–
ATAAGTAGGTTAGGGTCATTCAGAAAGTAGGGAA	3.7	3.3	2.39	5.12	4.31	3.58	4.32	–
AGTCAAAGTTGATCTAGGTAACGTAAGATATGCT	-0.057	0.579	-0.227	0.191	1.36	-0.0633	-0.278	–
CCTCGGAGGACAACCGGAGGTCAGAGCTGCCAGA	3.53	3.47	0.243	1.86	3.14	1.3	1.41	–
ATCGAAAGGTCGAAGGAGAGTATACCCACCCGAA	1.98	3.81	0.774	3.75	1.76	-0.242	0.458	–
GCTGCTAGGTCAACTGAAGGTCAGCTAAAGCTCG	5.31	7.38	1.68	4.88	4.03	1.66	1	–
TAGCCAAGGTCATTCAGGGGCCAGTATAGAAAGC	4.08	6.27	4.05	5.47	4.08	1.75	3.99	–
CCTACTGGGCCAAGGTCATTGAGCAGTCAAAGCA	3.03	3.23	1.23	3.66	3.23	2.18	2.65	–
CCTTACGGGTCACTGACAGGTCATAGCATTTGGA	4.59	5.71	1.79	6.67	3.98	0.878	2.15	–
ATATGTAGGTTACATGCGGGTCATTCAGGCTATG	2.51	2.18	0.745	3.16	2.85	0.633	2.05	–
ATCGAAAGGTCGAGGAGGTGAGTATACACCGTTT	2.92	4.23	0.868	4.21	2.85	-0.12	0.435	–
ATCGAAACGTCGTGAGGTGAGTATACAGAAAGGC	-0.153	0.49	-0.879	0.393	1.63	0.771	-0.417	–
CCTACTGGGCCAAAGGCCATTGATTCCAATGCTC	0.736	0.568	-0.726	-0.132	-0.0621	-0.567	-0.468	–
CCGACTGGGGCAACGGTTACCATACTCAGTACGA	0.463	0.749	-0.399	0.0122	-0.149	-0.243	-0.248	–
CCTCGGAGGACAACAGGATGTCAGAGCTGCCAGA	0.537	1.19	-0.233	-0.144	0.449	-0.131	-0.662	–
TAGCCTAGGTCATTCAGGGGTCAGTATAGAAAGC	5.2	6.28	2.75	5.8	4.22	2.13	4.47	–
CCTCGGAGGACAACAGGAGGTCAAAGCTGCCAGA	3.77	3.86	0.524	3.56	3.43	1.34	2.4	–

Sequence	PBM binding z-score [1]	PBM binding z-score [2]	PBM binding z-score [3]	PBM binding z-score [4]	PBM binding z-score [5]	PBM binding z-score [6]	PBM binding z-score [7]	PBM binding z-score [8]
CGAACTAGGTCAAAAGACAGTGAAAGGCGACGTA	1.72	3.68	1.21	2.54	1.64	-0.0657	-0.0484	–
ATCGAAATGTCGTGAGGTGAGTATACAGAAAGGC	0.113	0.683	-0.3	0.0827	1.74	1.16	-0.224	–
TAGCCTAGGTCATTGGGCCAGTATAGTACGCATC	3	4.22	1.6	2.73	2.83	0.768	0.954	–
CGTCCGAGGTCAATGCTAGGTCAGTGAAAGCATT	4.93	6.71	4.03	6.61	4.6	2.97	4.57	–
CAGCCTAGTTCAGGGCCAGTATAGGAGGAACGTT	0.7	0.665	0.532	0.15	-0.00106	-0.234	0.209	–
CGTCCAAGGTCACCAGGTCAGTGAAAGCGACGTG	5.13	7.7	3.61	7.13	4.45	4.12	3.44	–
CCTTACGGGTCACTCCAGGTTCTAGCATCGGAGT	2.64	4.07	1.4	4.18	4.32	0.0825	1.07	–
TAGCCTAGCTCATTCAGGGGCCAGTATAGAAAGC	-0.0305	-0.378	-0.495	-0.481	-0.465	-0.799	-0.369	–
GATACAGGGTCAACTAGAGGCCAGAGTATGGAAA	3.92	5.56	2.92	6.53	3.79	0.92	2.44	–
CCTGCTAGGTCAATGGTCAGCTCAAGCAGCTCGC	3.02	4.32	1.88	1.92	2.23	0.708	0.174	–
CGAACTAAGTCATTGACAGGACAGTGAATAGTAA	-0.122	0.434	0.322	-0.0903	0.19	-0.56	-0.385	–
CGAACTAAGTCACCAGGACAGTGAAGAGGTTGGA	0.502	0.343	0.000632	0.285	1.27	0.708	0.106	–
GATACGGGGTCAGCTAGAGGCCAGAGTATGGAAA	4.12	6.6	3.39	7.4	4.28	1.14	2.68	–
AATACAGGGTCCTCGTAGGCCAGAGTACGCACAG	0.334	0.183	-0.129	0.449	1.16	0.203	0.487	–
TCTCGGAGGACACGAAAGGTCAGTGCTCGACATC	4.96	5.21	1.23	3.34	3.49	1.51	1.24	–
ACTCGGAGGACAAACGTCAGAGCTACGCCAGTGA	0.0238	1.15	0.497	-0.425	0.312	-0.476	-0.183	–
CCTAGCAGGCCAGGTTCACTCAAGCATTTCGCTT	0.543	0.106	2.28	0.844	0.5	0.0438	3.42	–
CCTTACGGGTCCCTGACAGGTTATAGCATTTGGA	0.357	0.233	-0.553	0.295	0.389	-0.0756	0.0432	–
AGTCAAAGGTCAGGACGAGGTAACGTAAAGCACG	4.82	7.93	1.32	7.47	–	2.11	0.891	–
CGTCCAAGGTCAAGGTCACTGAAAGAGACTCGAA	5.6	8.3	3.73	–	–	4.35	4.03	–
CAAACTAGGTCAAAGGTCAAACTCGAGCCAACCA	5.32	8.15	3.04	10.5	4.85	2.14	4.14	–

Sequence	PBM binding z-score [1]	PBM binding z-score [2]	PBM binding z-score [3]	PBM binding z-score [4]	PBM binding z-score [5]	PBM binding z-score [6]	PBM binding z-score [7]	PBM binding z-score [8]
TGTCAAAGCTCAAAGGTAACGTAAGTATCCACAC	0.284	0.498	-1	0.764	1.25	-0.706	-0.613	–
GATACAGGGTGAAGGCCAGAGTACGCGTATTGAT	0.673	0.704	-0.695	0.721	–	-0.473	-0.248	–
GCTTACGGGTCAAAAGTTATAGCATGAATAGAAT	2.05	3.15	1.93	4.84	2.08	-0.478	0.684	–
CGAACTAGGTCAAAGGACAGGGAAAGGCGACGTA	3.14	4.68	1.07	2.78	2.49	0.631	0.464	–
ATCGAAACGTCGACGAGGTGAGTATACACCGTTT	-0.247	0.527	-0.148	0.362	1.1	0.23	-0.146	–
CCTAGTTGGTCAAGGTCACACATGCTATAGGTAC	4.33	4.71	2.2	4.11	3.96	4.12	3.99	–
CAAACCAGGTCACGAAAGGTCAAAGTCGAATGAC	5.97	9.05	2.9	–	5.23	3.86	4.47	–
CGTCCAAGGTCAATGCAAGGTCAGTGAAAGCATT	5.5	7.06	3.92	6.02	–	4.02	3.85	–
ACTCGGAGGACAAAGGTCACAGCTACGCCAGTGA	5.26	6.99	1.55	–	4.23	1.62	2.46	–
CGTCCAAGGTCACAGGAGGTCAGTGAAGACAGAT	5.53	8.33	3.73	–	5.28	3.66	4.32	6.62
CGAACTAAGTCATCCAGGACAGTGAATACATTGA	0.33	0.549	0.248	0.264	1.55	1.1	0.0279	–
TAGCCTAGGTCATTTGGCCAGTATAGTACGCATC	2.59	4.08	1.99	2.73	2.65	0.679	1.27	–
CAACCTAGGTCACCGGAAGGTCAAAGTCCGCATG	5.77	8.03	2.46	7.71	4.63	3.03	4.09	–
TAGCCTAGGTCATTCAGGGGGCAGTATAGAAAGC	4.09	5.84	2.37	4.33	3.8	2.11	3.36	–
AGCGAAAGGTCGAAGGTGAGTATACCCACCCGAA	2.44	4.05	0.876	5.09	2.04	-0.329	0.312	–
CGAACTAGGTCAAAGGTCAGTGAAAGGCGACGTA	5.03	6.89	2.37	–	4.55	1.2	1.85	–
CGAACTAGGTCACCAGGACAGTTAAGAGGTTGGA	3.53	5.1	1.21	3.22	3.41	1.68	0.347	–
TGTCAAAGTTCTAAGGTAACGTAAGTATCCACAC	0.168	0.585	-0.0657	–	2.88	2.43	-0.114	–
TATCCTAGGTCAGATCGGGCCAGTATACGCTATA	2.53	3.86	0.36	2.21	4.25	0.858	0.237	–
CCTACTGGGTCATTCAGAGGTCATTGATCATATG	5.21	5.46	2.77	5.75	4.32	2.15	4.41	–
